# According to PubChem BioAssay AID485346 (Sanford-Burnham Center for Chemical Genomics, 2010):
# In all, about 330,000 compounds went through this assay and about 10,000 (3%) were called active. What follows is part of a selection rich in actives, with near analogues and random picks from the rest. A number with no mark means an inactive call.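 The calls were made as follows: active = inhibition of at least 50% at 8 µM in the primary screen; inactive = the rest.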
# Biological target: Protein Mdm4 (Homo sapiens) + E3 ubiquitin-protein ligase Mdm2 (Homo sapiens) (UniProt O15151+Q00987)
# Sequence (O15151 whole entry, looked up): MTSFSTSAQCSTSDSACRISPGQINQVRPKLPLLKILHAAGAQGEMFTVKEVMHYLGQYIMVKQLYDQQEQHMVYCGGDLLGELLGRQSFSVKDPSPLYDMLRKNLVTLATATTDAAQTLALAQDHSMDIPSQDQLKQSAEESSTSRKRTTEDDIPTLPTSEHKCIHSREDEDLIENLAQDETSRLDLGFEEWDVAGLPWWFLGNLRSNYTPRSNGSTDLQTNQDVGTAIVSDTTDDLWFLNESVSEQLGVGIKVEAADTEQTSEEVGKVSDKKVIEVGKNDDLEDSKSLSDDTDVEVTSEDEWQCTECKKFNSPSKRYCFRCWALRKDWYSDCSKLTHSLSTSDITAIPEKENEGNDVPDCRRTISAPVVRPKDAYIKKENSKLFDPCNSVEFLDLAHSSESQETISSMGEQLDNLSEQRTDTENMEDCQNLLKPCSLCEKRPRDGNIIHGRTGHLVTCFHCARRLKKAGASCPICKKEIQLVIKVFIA
# Sequence (Q00987 whole entry, looked up): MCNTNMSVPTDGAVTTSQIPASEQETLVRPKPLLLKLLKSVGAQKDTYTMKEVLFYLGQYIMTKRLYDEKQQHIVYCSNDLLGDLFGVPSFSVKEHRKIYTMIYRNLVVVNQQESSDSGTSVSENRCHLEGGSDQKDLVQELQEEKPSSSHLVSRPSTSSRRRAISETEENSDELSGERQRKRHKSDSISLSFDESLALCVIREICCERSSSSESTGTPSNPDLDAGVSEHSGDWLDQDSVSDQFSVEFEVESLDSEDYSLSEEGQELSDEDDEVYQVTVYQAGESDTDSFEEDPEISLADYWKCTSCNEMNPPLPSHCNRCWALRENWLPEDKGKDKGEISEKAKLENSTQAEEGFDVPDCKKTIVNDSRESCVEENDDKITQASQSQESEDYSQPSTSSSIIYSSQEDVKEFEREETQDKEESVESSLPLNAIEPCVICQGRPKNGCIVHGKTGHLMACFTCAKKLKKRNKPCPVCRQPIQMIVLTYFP
# Assay: inhibitors of human Mdm2-MdmX association, primary screen, cell-based, luminescence, split luciferase, SaOS-2, uHTS (AID 485346)
# Conditions: SaOS-2 split-luciferase Mdm2/MdmX complementation, at 8 µM, stronger effect = higher value
row,SMILES,inhibition
1,O=C1Nc2cc(C(=O)N3CCC(N4CCCCC4)CC3)ccc2S/C1=C\c1ccccc1,54.5% (active)
2,COc1cccc(CNn2cn[nH]c2=S)c1OCc1ccccc1,24.6%
3,O=C(Nc1nc2ccc([N+](=O)[O-])cc2s1)c1ccc(S(=O)(=O)N2CCCc3ccccc32)cc1,96.6% (active)
4,OC(COc1ccc(Br)cc1)CN1CCCC1 (configuration not stated),2.28%
5,C=CCNCCCCOc1ccccc1,-9.48%
6,COC(=O)c1ccc(Oc2nc(NC(C)C)nc(SC)n2)cc1,22.5%
7,CCn1c2ccccc2c2cc(NC(=O)COC(=O)c3cc(S(=O)(=O)N4CCCCC4)ccc3Cl)ccc21,17.9%
8,Cc1cccc(NC(=O)Nc2cccc(Oc3c(F)c(F)c(F)c(F)c3F)c2)c1,74.3% (active)
9,O=C1[C@H]2[C@@H](c3ccc(F)cc3)N3C(=O)N(c4ccc(C(F)(F)F)cc4)C(=O)[C@@]3(Cc3ccccc3)[C@H]2C(=O)N1C1CCCCC1,95.3% (active)
10,CC1(c2ccccc2)NC(=O)N(CC(=O)Nc2cc(Cl)ccc2N2CCOCC2)C1=O (configuration not stated),6.67%
11,COc1ccc(CC(=O)N[C@@H]2c3cc(OC)c(OC)cc3C[C@H]2OCc2ccccc2)cc1,38.6%
12,O=c1c2c(ncn1Cc1ccccc1)nc1n2CCC1,19.7%
13,COc1cc2ccccc2cc1C(=O)N(CCN(C)C)c1nc2c(F)cccc2s1,19.4%
14,C/C=C/C=C/C(=O)O,19.9%
15,CCCCCCCNC(=O)C1(CC2CC(c3cccc(Br)c3)=NO2)CCN(C(=O)c2cc(OCC)c(OCC)c(OCC)c2)CC1 (configuration not stated),18.1%
16,Cc1c(Cl)cccc1NC(=S)NCC(O)c1ccccc1 (configuration not stated),-14.3%
17,O=[N+]([O-])c1ccccc1S(=O)(=O)Nc1cccc2cccnc12,94.5% (active)
18,Cc1ccc(C(=O)NNc2ncnc3ccccc23)cc1,-48.9%
19,COc1cc(NC(=O)c2ccc(CNc3c(N4CCCC4)c(=O)c3=O)cc2)cc(OC)c1OC,-9.99%
20,O=C(NCCN1CCOCC1)c1ccc(/C=C2\Sc3ccccc3N(Cc3ccc(F)cc3)C2=O)cc1,62.4% (active)
21,O=[N+]([O-])c1cc(S(=O)(=O)Nc2cccc(Cl)c2)ccc1N=Nc1c(O)[nH]c2ccccc12,97.4% (active)
22,CC(C)CC(CCc1ccccc1)OS(N)(=O)=O (configuration not stated),-32.9%
23,c1ccc(-c2cnc(CN3CCN(c4ccccc4)CC3)o2)cc1,-0.44%

row,SMILES,inhibition
1,O=C(COC(=O)CN1C(=O)C2CCCCC2C1=O)Nc1ccc(F)c(F)c1F (configuration not stated),34.5%
2,NS(=O)(=O)c1ccc(CCNC(=O)c2ccc([N+](=O)[O-])cc2[N+](=O)[O-])cc1,-0.842%
3,COc1ccc(N=Cc2c(O)[nH]c3ccccc23)cc1OC,61.3% (active)
4,O=C(CSc1ccccc1)Nc1nnc(/C=C/c2ccccc2)s1,-2.82%
5,Cn1c(=O)n(C)c2cc(C(=O)Nc3ccc(Br)cc3)ccc21,56.8% (active)
6,O=C(C1CC1)N1N=C(c2ccc(Br)cc2)CC1(O)C(F)(F)F (configuration not stated),-5.88%
7,Cc1ccc(NC(=O)CSc2cccc3cccnc23)c(C)c1,28.1%
8,O=C(O)c1cccc(NC(=O)c2cc(-c3cccc(Cl)c3)nc3ccccc23)c1,0.449%
9,CN=C(NC#N)NCCSCc1nc[nH]c1C,2.92%
10,CCOc1ccc(C(C)=O)cc1COC(=O)c1cnc(Cl)c(Cl)c1,97.4% (active)
11,COc1cc(N=Cc2c(O)c3ccccc3oc2=O)c(OC)cc1Cl,20.6%
12,COc1ccc(Cl)cc1C(=O)NNC(=O)c1nc2nc(C)cc(C)n2n1,8.57%
13,CCc1ccc(CNC(=O)C2CCN(c3nnc(C)c4c(C)n(-c5ccc(C)cc5)nc34)CC2)cc1,89% (active)
14,CN(Cc1ccccc1)C(=O)c1cccc(C(=O)N(C)Cc2ccccc2)c1,-13.2%
15,CCOC(=O)c1ccc(NC(=O)CCn2c(=O)oc3ccccc32)cc1,8.91%
16,C/C(=N\NC(=O)c1ccc(NS(=O)(=O)c2cccs2)cc1)c1ccc2ccccc2c1,-6.93%
17,COc1ccc(Cl)cc1C(=O)Nc1ccc(N(C)C(C)=O)cc1,1.34%
18,CC1(C)S[C@@H]2[C@H](NC(=O)COc3ccccc3)C(=O)N2C1C(=O)OCc1ccccc1 (some centres not stated),-0.93%
19,COc1ccc(C2c3c(C)nn(-c4ccccc4)c3NC(=O)N2c2ccccc2)cc1 (configuration not stated),9.76%
20,CN(CCC#N)c1ncnc2scc(-c3ccccc3)c12,21.2%
21,CN(C(=O)CSc1nncc2ccccc12)C1CCCCC1,-30.3%
22,COc1ccc(CNc2nnnn2C)cc1,-2.21%
23,COc1ccc(N2CC(NS(=O)(=O)c3ccc4ccccc4c3)CC2=O)cc1 (configuration not stated),4.41%

row,SMILES,inhibition
1,COc1cccc(OCCOc2cccc(/C=N/n3cnnc3)c2)c1,-7.51%
2,COc1ccc(CN2CCN(C(=O)CCC(=O)Nc3nnc(C(C)C)s3)CC2)cc1F,16.8%
3,Cc1cccc(C(=O)OC(C)C(=O)NC2CCCc3ccccc32)c1O (configuration not stated),28.3%
4,COc1ccc(Br)c2c1C(=O)CC2,7.81%
5,COc1ccccc1-c1sc2ccccc2c1C#CC1(O)CCCCC1,12%
6,CCOc1ccccc1OCCCNCc1ccccc1,-6.93%
7,Cc1cc(O)c(C(=O)/C=C/c2c(F)c(F)c(F)c(F)c2F)c(=O)o1,8.23%
8,O=C(CCc1ccccc1)Nc1ccc(NC(=O)C2CCCCC2)nc1,11%
9,O=C(Nc1nc(-c2ccco2)c(-c2ccco2)s1)c1ccco1,27%
10,COc1ccccc1NC(=O)/C=C/C(N)=O,6.78%
11,Cc1nc2ccccc2nc1N/N=C/c1ccc(O)cc1O,77.6% (active)
12,CCN(CC)CCCNC(=O)c1cc2c(=O)[nH]c3ccc(C)cc3c2s1,26.3%
13,COc1ccc(S(=O)(=O)N2CCCCCC2)cc1NC(=O)Cc1ccc(OC)c(OC)c1,7.01%
14,CCCCCOC(=O)C1=C(C)Nc2nnnn2C1c1ccc(OC)c(OC)c1OC (configuration not stated),-18%
15,O=C(CCNS(=O)(=O)c1ccc(Br)cc1)NCC1CCCO1 (configuration not stated),-4.62%
16,O=C(CSc1cccc2cccnc12)N/N=C/c1cccnc1,54.3% (active)
17,O=C(O)CCCN1C(=O)c2ccccc2Sc2ncccc21,-8.61%
18,CCOC(=O)C1=C(C)c2ccccc2OC1(C)C(=O)OCC (configuration not stated),11.2%
19,COc1cc(Cl)cc(C2NC(=O)NC(C)=C2C(=O)NCc2ccccc2)c1O (configuration not stated),-8.24%
20,COc1ccc(Cl)cc1NC(=O)NC(C)C(C)(C)C (configuration not stated),-21.5%
21,COc1cc(OC)c(OC)cc1/C=N/Nc1ncnc2c1[nH]c1ccc(C)cc12,78.4% (active)
22,CSCC[C@H](NC(=O)NC1CCCC1)C(=O)O,-12.4%
23,CC(=O)c1c(C)[nH]c(C(=O)OCC(=O)Nc2c(C)n(C)n(-c3ccccc3)c2=O)c1C,11.3%

row,SMILES,inhibition
1,CC[C@]1(C(=O)OC)[C@H]2C(=O)N(Cc3ccccc3)C(=O)[C@H]2[C@H]2CN=C(SCc3ccccc3)N21,70% (active)
2,Cc1ccc(NS(=O)(=O)c2ccc3c(c2)n(C)c(=O)c(=O)n3C)c(C)c1,-12.6%
3,O=C(Nc1ccc2c(c1)OCO2)C1CC1(Cl)Cl (configuration not stated),18%
4,Cc1ccc(CN2CCN(/N=C/c3cccnc3)CC2)c(C)c1,-1.63%
5,CC1C(=O)N(Cc2ccccc2)c2ccccc2N1C(=O)c1ccccc1 (configuration not stated),4.7%
6,C=CCNc1cnn(-c2ccc(C)cc2)c(=O)c1Cl,-8.88%
7,O=C(CNC(=O)c1ccccc1)Oc1ccc([N+](=O)[O-])cc1,-9.24%
8,CN(C)/C(CN1CCCCC1)=C1\N=C(c2ccccc2)OC1=O,0.454%
9,COc1ccc(CN(C)C(=S)Nc2ccc(Cl)cc2Cl)cc1,2.13%
10,Cc1ccc(Cn2c(=N)c(S(=O)(=O)c3ccc(C)cc3)cc3c(=O)n4ccccc4nc32)cc1,21.6%
11,Cc1cc2cc3c(cc2nc1SCC(=O)Nc1c(C)cccc1C)CCC3,56.1% (active)
12,CCN(C(=O)COC(=O)c1c(NC(C)=O)sc(C)c1C)C1CCS(=O)(=O)C1 (configuration not stated),13.7%
13,COc1ccc(CCn2c(=N)c(C(=O)NCC3CCCO3)cc3c(=O)n4cccc(C)c4nc32)cc1OC (configuration not stated),64.4% (active)
14,CCN1C[C@@H]2[C@@H]3C(=O)N(Cc4ccccc4)C(=O)[C@@H]3[C@](Cc3ccccc3)(C(=O)OC)N2C1=NC1CCCCC1,44.3%
15,CS(=O)(=O)c1ccc(-c2nnn(CC(=O)Nc3ccc4c(c3)OCCO4)n2)cc1,86.1% (active)
16,CC(=O)Nc1ccc(S(=O)(=O)N(CCc2ccccc2)CC(=O)N/N=C/c2ccc(C(=O)O)cc2)cc1,-1.72%
17,Cc1cc(C(=O)N/N=C\C(Br)=C\c2ccccc2)c(C)o1,-18.5%
18,CN(C(=O)c1cccc([N+](=O)[O-])c1)c1ccccc1C(=O)NCc1ccccc1,10.9%
19,CC1Cc2ccccc2N1S(=O)(=O)c1cccc(C(=O)OCC(=O)N2CCOCC2)c1 (configuration not stated),9.37%
20,Cn1c(=O)n(C)c2cc(/C=N/NC(=O)c3cccc(Br)c3)ccc21,19.4%
21,Cc1ccc(S(=O)(=O)Oc2ccc(/C=N/NC(=O)c3ccncc3)cc2)cc1,16.6%
22,Cc1cc(NC(=O)CSc2ncc(C(F)(F)F)cc2Cl)no1,6.3%
23,CCOc1ccc(NC(=O)c2nc(SCC)ncc2Cl)cc1,46.8%
